Here are results for 30 compounds from PubChem BioAssay (Tox21).

Unmarked numbers belong to inactive results. Records with an inconclusive call do not appear. Active and inactive are the calls of the source. Calls come from the whole dose curve; as a rule, active = well fitted curve in the direction sought with a large enough effect in the repeat runs; inconclusive = weak or mixed curves; inactive = no such curve, though single readings can be large; an effect the other way counts as inactive or inconclusive.

Experiment [1] is described as follows: Caspase-3/7 induction in HepG2 cells by small molecules, qHTS assay (AID 1346978). Note: nearly all actives have a fitted effect of over 15% in size. Summed up:
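Wild-type HepG2 cells (2,000/well) were settled 5 h at 37 C, 5% CO2, then exposed to compounds in DMSO for 17 h. Caspase-3/7 activity was read by luminescence 30 min after adding Caspase-Glo 3/7 reagent at room temperature.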
(In qHTS, concentration-response curves come from the screen itself.)

The nature of experiment [2]: Caspase-3/7 induction in CHO-K1 cells by small molecules, qHTS cell viability counter screen (AID 1346979). Note: nearly all actives have a fitted effect of over 35% in size. Note: potency is the fitted concentration of half-maximal effect. Summed up: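 To flag cytotoxic compounds, treated CHO-K1 wild-type cells were given CellTiter-Fluor at 16hr and read fluorescently after 1hr at 37C; the caspase-3/7 luminescence was measured in these same wells.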
The nature of experiment [3]: Caspase-3/7 induction in CHO-K1 cells by small molecules, qHTS assay (AID 1346980). Note: nearly all actives have a fitted effect of over 15% in size. The procedure, abridged: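 Wild-type cells were seeded at 1,500 per well and settled 5 hr at 37 C, 5% CO2, then exposed to DMSO-dissolved compounds for 17 hr. Caspase-Glo 3/7 reagent was added, and luminescence was read after 30min at room temperature.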
Experiment [4] in a line: Caspase-3/7 induction in HepG2 cells by small molecules, qHTS cell viability counter screen (AID 1346981). For activity change, negative = cytotoxicity: series mostly up to about 92 µM. Note: nearly all actives have a fitted effect of over 30% in size. Note: potency is the fitted concentration of half-maximal effect. Summed up:
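Wild-type HepG2 cells (2,000/well) were allowed to settle for 5 hr at 37 C, 5% CO2, then dosed with compounds in DMSO by pin transfer. After 16 hr at 37 C, CellTiter-Fluor was added and fluorescence read 1 hr later.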

Experiment [5] addresses Nuclear receptor subfamily 1 group I member 2 (Homo sapiens) (UniProt O75469). The experiment can be described thus: Human pregnane X receptor (PXR) small molecule agonists, qHTS assay (AID 1346982). Note: nearly all actives have a fitted effect of over 35% in size. Note: potency is the fitted concentration of half-maximal effect. The procedure, abridged: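 PXR-Luc HepG2 cells (CYP3A4 promoter-driven luciferase) were seeded in medium with 5% charcoal-stripped FBS, left 5 hr at 37 C, then exposed to compounds in DMSO for 24 hr. Luminescence was read after ONE-Glo addition.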

Experiment [6] has as its target Cytochrome P450 2D6 (Homo sapiens) (UniProt P10635). The experiment can be described thus: Cytochrome P450 Family 2 Subfamily D Member 6 (CYP2D6) small molecule antagonists: luciferase reporter qHTS assay (AID 1671196). Note: nearly all actives have a fitted effect of over 50% in size. Note: potency is the fitted concentration of half-maximal effect. Summed up: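 CYP2D6 enzyme–substrate mix was held with compound for 10 min at room temperature, then NADPH regeneration solution was added and the reaction ran 1 h at room temperature. Luciferin product was detected by luminescence after 20 min with detection reagent.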
(A reporter such as luciferase makes a cellular process visible.)

Experiment [7] deals with Nuclear receptor subfamily 1 group I member 2 (Homo sapiens) (UniProt O75469). The experiment can be described thus: CYP3A4 induction through human pregnane X receptor (PXR) by small molecules, qHTS assay (AID 1346984). Note: nearly all actives have a fitted effect of over 40% in size. Note: potency is the fitted concentration of half-maximal effect. Summed up:
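DPX-2 cells (HepG2 co-transfected with PXR and CYP3A4 promoter-luciferase) treated with compounds 24 h at 37C; luciferin-IPA CYP3A4 substrate 3uM final added for 3 h, then One-Glo; luminescence read. qHTS format.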

Experiment [8] shares this target. The experiment can be described thus: Human pregnane X receptor (PXR) activation by small molecules, qHTS assay (AID 1346985). Note: nearly all actives have a fitted effect of over 40% in size. Note: potency is the fitted concentration of half-maximal effect. Summed up: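 DPX-2 cells (HepG2 co-transfected with a PXR response element and a CYP3A4-promoter luciferase construct) were seeded at 2,000 per well, rested 5 hr at 37C, then exposed to DMSO-dissolved compounds for 24 hr. Activation was read as luciferase luminescence.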

The target in experiment [9] is Nuclear receptor subfamily 1 group I member 2 (Rattus norvegicus) (UniProt Q9R1A7). The experiment can be described thus: Rat pregnane X receptor (rPXR) activation by small molecules, qHTS assay (AID 1346983). Note: nearly all actives have a fitted effect of over 20% in size. Note: potency is the fitted concentration of half-maximal effect. The conditions noted are these: rPXR luciferase reporter cells, One-Glo luminescence, 24 h; max activation: active compounds read high. Summed up: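 Cell-based rPXR luciferase reporter assay, 2,000 cells per well, rested 5hr at 37 C before compound addition in DMSO, then 24 hr at 37 C. One-Glo reagent was added and luminescence read after 30 min at room temperature.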
Sequence of Nuclear receptor subfamily 1 group I member 2 (Rattus norvegicus) (Q9R1A7 whole entry, looked up): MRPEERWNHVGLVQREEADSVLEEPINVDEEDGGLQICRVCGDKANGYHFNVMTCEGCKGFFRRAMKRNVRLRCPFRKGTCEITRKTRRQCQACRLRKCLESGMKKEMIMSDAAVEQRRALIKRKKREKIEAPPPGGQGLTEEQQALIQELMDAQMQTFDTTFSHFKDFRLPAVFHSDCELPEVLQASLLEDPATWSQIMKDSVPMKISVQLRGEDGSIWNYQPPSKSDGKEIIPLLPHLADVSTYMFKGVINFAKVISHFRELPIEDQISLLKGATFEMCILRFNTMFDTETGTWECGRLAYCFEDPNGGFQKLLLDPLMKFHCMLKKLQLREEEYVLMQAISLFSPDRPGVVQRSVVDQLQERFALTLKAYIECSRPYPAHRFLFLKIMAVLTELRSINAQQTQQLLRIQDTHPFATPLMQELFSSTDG

A short description of experiment [10]: Human pregnane X receptor (PXR) small molecule agonists, qHTS cell viability counter screen (AID 1346977). Note: nearly all actives have a fitted effect of over 50% in size. Note: potency is the fitted concentration of half-maximal effect. Summed up:
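Readout is CellTiter-Fluor fluorescence from PXR-Luc HepG2 cells. Plated cells rested 5hr, then were treated with compounds for 24hr at 37C and 5% CO2, with reagent present during the last hour.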
% is set by controls: 0 for no effect and ±100 for the full control effect.

Sequence of Cytochrome P450 2D6 (Homo sapiens) (P10635 whole entry, looked up): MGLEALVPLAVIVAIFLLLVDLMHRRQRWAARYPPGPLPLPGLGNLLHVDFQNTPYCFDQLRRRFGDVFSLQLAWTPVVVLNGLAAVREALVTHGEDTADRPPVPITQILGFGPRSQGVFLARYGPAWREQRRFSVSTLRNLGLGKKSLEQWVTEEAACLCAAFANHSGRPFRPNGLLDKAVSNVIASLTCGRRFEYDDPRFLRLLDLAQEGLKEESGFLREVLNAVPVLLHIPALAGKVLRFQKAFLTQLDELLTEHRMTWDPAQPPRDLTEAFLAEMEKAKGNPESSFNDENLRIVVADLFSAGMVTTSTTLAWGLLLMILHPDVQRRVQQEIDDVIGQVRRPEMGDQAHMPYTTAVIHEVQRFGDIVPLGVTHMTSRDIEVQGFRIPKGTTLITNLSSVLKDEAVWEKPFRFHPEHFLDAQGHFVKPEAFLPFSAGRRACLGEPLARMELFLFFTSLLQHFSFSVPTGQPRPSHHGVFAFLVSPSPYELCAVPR
Sequence of Nuclear receptor subfamily 1 group I member 2 (Homo sapiens) (O75469 whole entry, looked up): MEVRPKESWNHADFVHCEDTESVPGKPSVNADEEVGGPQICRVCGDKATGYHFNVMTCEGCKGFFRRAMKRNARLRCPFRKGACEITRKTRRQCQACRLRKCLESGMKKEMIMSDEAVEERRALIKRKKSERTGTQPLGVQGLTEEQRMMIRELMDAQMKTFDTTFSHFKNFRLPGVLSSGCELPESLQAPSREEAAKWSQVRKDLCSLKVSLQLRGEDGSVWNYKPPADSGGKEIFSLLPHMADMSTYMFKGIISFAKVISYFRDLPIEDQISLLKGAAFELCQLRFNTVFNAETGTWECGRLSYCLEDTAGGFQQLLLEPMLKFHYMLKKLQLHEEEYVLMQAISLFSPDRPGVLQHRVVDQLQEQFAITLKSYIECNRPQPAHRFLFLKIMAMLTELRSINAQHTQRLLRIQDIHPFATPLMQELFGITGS

Take `O=CNc1ccccc1`: the result in experiment [1] was inactive. Moreover, the Potency entry in [2], in experiment [3], in experiment [4], in experiment [5] and in experiment [6] was “inactive” each time.
With `O=S1(=O)c2cccc3cccc(c23)N1CCCN1CCN(c2ccc(F)cc2)CC1`, the compound was classed as inactive in [1]. Also, the Potency entry in [2], in [3], in experiment [4] and in experiment [7] was “inactive” in each case. Further, the figures for the Potency in experiment [5], in experiment [8] and in experiment [6] were 4.73 µM (active), 15.8 µM (active) and 1.55 µM (active), respectively.
`CN(C)C/C=C(/c1ccc(Br)cc1)c1cccnc1`: the call in experiment [1] was inactive. For the same compound, the Potency entry in [2], in experiment [3] and in experiment [4] was “inactive” throughout. Further, the max activation in [9] is -0.374%.
As to `O=C=NC1CCC(CC2CCC(N=C=O)CC2)CC1` (centres undefined), the outcome in experiment [1] was inactive. Also, the Potency result in experiment [2], in [3] and in experiment [4] was “inactive” each time. In addition, in [6], the Potency is 35.6 µM (active).
Regarding `c1ccc(OCc2ccc(CCCN3CCOCC3)cc2)cc1`, the outcome in experiment [1] was inactive. Further, the Potency entry in experiment [3], in experiment [4], in experiment [7] and in [8] was “inactive” in each case. The Potency in [6] was 15.5 µM (active).
With `C[C@H](CCC(=O)O)[C@H]1CC[C@H]2[C@@H]3[C@H](O)C[C@@H]4C[C@H](O)CC[C@]4(C)[C@H]3CC[C@]12C`, the Potency entry in experiment [10], in [5], in experiment [7] and in [8] was “inactive” in each case. For the same compound, in [9], the max activation was -0.524%. Also, the Potency in [6] was 56.6 µM (active).
In the case of `CN1CCC(=C2c3ccccc3CCc3sccc32)CC1`, in experiment [1], the result was inactive. Moreover, the Potency entry in experiment [2], in experiment [3], in [4] and in experiment [8] was “inactive” each time. In addition, in experiment [9], the max activation was 0.0937%. In addition, the Potency in experiment [7] was 28.2 µM (active); in experiment [6], 1.23 µM (active).
For the compound `CC(C)(C)c1ccc(OCC2CO2)cc1` (centres undefined), the outcome in experiment [1] was inactive. Besides, the Potency in experiment [2] is 55.6 µM (active). For the same compound, the Potency entry in [3] was “inactive”.
`CCOC(=O)[C@H](CCc1ccccc1)N[C@H]1CCc2ccccc2N(CC(=O)O)C1=O`: the Potency in experiment [10] was 26.6 µM (active); in [2] it was 23.7 µM (active); in [5] it was 23.7 µM (active); in experiment [7], 10 µM (active). In addition, the Potency entry in experiment [3] is “inactive”.
Take `CN(C)CC/C=C1\c2ccccc2COc2ccccc21`: the call in experiment [1] was inactive. The Potency entry in [2], in [3] and in [4] was “inactive” in each case.
`Oc1ccc(Cc2ccccc2)cc1`: the Potency entry in experiment [10] and in [4] was “inactive” each time. Further, the Potency in experiment [5] was 56.6 µM (active).
Consider `Cc1cc(O)ccc1N`, for which, in experiment [1], the compound was called inactive. In addition, the Potency in experiment [2] is 61.4 µM (active); in experiment [5], 61.4 µM (active); in experiment [6], 20.1 µM (active).
With `CN1CCN(C2=Nc3cc(Cl)ccc3Nc3ccccc32)CC1`, the Potency in [10] and in experiment [4] was 23.7 µM (active) each time. Moreover, the Potency entry in experiment [3] and in experiment [5] was “inactive” in each case.
As for `CCCCc1cc2ccccc2c(OCCN(C)C)n1`, the compound was classed as inactive in experiment [1]. Besides, the Potency result in experiment [2], in experiment [3], in experiment [4], in [5], in [7] and in [8] was “inactive” throughout. Further, the max activation in experiment [9] is 6.03%. The Potency in [6] is 4.36 µM (active).
As for `O=C(Nc1ccccc1)OCC(CN1CCCCC1)OC(=O)Nc1ccccc1` (centres undefined), the result in [1] was inactive. Also, the Potency result in [4] was “inactive”. Also, the Potency in experiment [5] is 2.37 µM (active); in [7], 10 µM (active); in [6], 0.436 µM (active). For the same compound, the max activation in [9] is 0.646%.
`CC(C)(C)c1cc(CO)cc(C(C)(C)C)c1O`: the Potency entry in [10] and in experiment [4] was “inactive” throughout. In [1], the result was inactive. Further, in experiment [6], the Potency is 72.4 µM (active).
`CCOc1cc(OCC)c(C(=O)CCC(=O)O)cc1OCC`: the compound was classed as inactive in experiment [1]. The Potency result in [2], in experiment [3], in experiment [4], in experiment [5], in [7] and in [8] was “inactive” each time. For the same compound, the Potency entry in experiment [6] was “inactive”. For the same compound, the max activation in experiment [9] was -2.62%.
For the compound `CN1CCC(=C2c3ccccc3C=Cc3ccccc32)CC1`, the outcome in [1] was inactive. Also, the Potency result in experiment [3] and in experiment [4] was “inactive” throughout. In addition, the Potency in [6] is 2.45 µM (active).
Consider `CC(Cc1cccc(C(F)(F)F)c1)NCCOC(=O)c1ccccc1` (centres undefined), for which the Potency entry in experiment [3], in experiment [4], in [5], in experiment [7] and in experiment [8] was “inactive” in each case. For the same compound, the max activation in [9] was -0.287%. In experiment [6], the Potency was 0.0977 µM (active).
In the case of `Oc1ccc(Sc2ccc(O)cc2)cc1`, the Potency entry in experiment [10] and in [4] was “inactive” each time. The compound was called inactive in [1]. Besides, the Potency in experiment [6] is 33.3 µM (active).
Turning to `OC(CCN1CCCCC1)(c1ccccc1)C1CCCCC1` (centres undefined), the result in [1] was inactive. Besides, the Potency result in [2], in experiment [3], in experiment [4], in experiment [7] and in [8] was “inactive” throughout. In experiment [9], the max activation was -2.68%. Moreover, the Potency in [6] is 0.977 µM (active).
Consider `Nc1ccc(C(=O)Nc2ccccc2N)cc1`, for which the Potency result in experiment [3], in experiment [4], in experiment [7] and in experiment [6] was “inactive” throughout. Besides, the results for the Potency in experiment [5], in [9] and in experiment [8] were 8.41 µM (active), 3.55 µM (active) and 11.2 µM (active), respectively.
As for `CC(C)(C)C(=O)OCOP(=O)(COCCn1cnc2c(N)ncnc21)OCOC(=O)C(C)(C)C`, the result in experiment [1] was inactive. In addition, the Potency entry in [4], in experiment [7], in [8] and in experiment [6] was “inactive” each time. Moreover, the Potency in [5] is 11.9 µM (active). Moreover, in experiment [9], the max activation was -2.44%.
On to `CCC(C)N(C)C(=O)c1cc2ccccc2c(-c2ccccc2Cl)n1` (centres undefined), for which the outcome in experiment [1] was inactive. Further, the Potency result in experiment [3] and in experiment [6] was “inactive” throughout. The Potency in experiment [5] was 0.498 µM (active).
As to `CN(C)CC[C@@H](c1ccc(Br)cc1)c1ccccn1`, in experiment [1], the compound was classed as inactive. The Potency entry in [2], in [3], in experiment [4], in [5] and in experiment [8] was “inactive” in each case. Also, the max activation in [9] was -1.37%. The Potency in [6] was 3.89 µM (active).
Consider `O=C(CCN1CCN2CCCC2C1)N1c2ccccc2Sc2ccc(Cl)cc21` (centres undefined), for which the caspase activation in experiment [1] was 1.09% [at 19 µM]. In [2], the activity change, negative = cytotoxicity is -16.9% [at 19 µM]. Further, the max activation in [9] is 3.92%. For the same compound, the Potency was 12.6 µM (active) in experiment [7], 12.6 µM (active) in [8] and 6.74 µM (active) in experiment [6].
As for `CCOc1ccc2[nH]cc(C(=O)NCc3ccccc3)c(=O)c2n1`, the Potency entry in experiment [10], in [4] and in experiment [6] was “inactive” in each case. For the same compound, the call in [1] was inactive.
Regarding `O=C(/C=C/c1ccc(O)c(O)c1)O[C@@H]1C[C@](O)(C(=O)O)C[C@@H](O)[C@H]1O`, the outcome in experiment [1] was inactive. The Potency entry in experiment [3], in experiment [4], in [5] and in experiment [6] was “inactive” each time.
For `Cc1ccccc1N=Nc1ccc(N=Nc2c(O)ccc3ccccc23)c(C)c1`, the outcome in experiment [1] was inactive. In addition, the Potency is 13.3 µM (active) in experiment [2] and 7.94 µM (active) in experiment [7]. In addition, the Potency result in experiment [5], in experiment [8] and in [6] was “inactive” each time. For the same compound, in experiment [9], the max activation is 6.7%.
Regarding `CC(C)(C)c1cc(O)c(C(C)(C)C)cc1O`, the compound was classed as inactive in [1]. Further, in experiment [2], the Potency is 61.1 µM (active). In addition, in experiment [3], the Potency entry is “inactive”.
